# According to the supplement of paper PMC10037445:
# Values joined by “and” are separate entries in the source; they are usually repeats but may differ in a detail not shown here. Equal entries are not always repeated. Over roughly 2,900 compounds, “NF-kB SEAP reporter activity, fold change vs agonist alone” has its median near 0.99; the highest 2% begin near 2.6. The full list was thinned out, with the highest values kept by preference.
# Tests used:
# RAW-Dual [1] = assay: NF-kB SEAP reporter activity, fold change vs agonist alone; cytotoxicity flag (confluency mask): not cytotoxic; higher = enhanced NF-kB activity
# Outline: (§1)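 RAW-Dual macrophages (50,000 cells/well in DMEM, 384-well plates) received 50 nL of library stock by pin tool, then a PRR agonist 1 h later, and were kept at 37 °C, 5% CO2. After 20 hours, supernatant was read for IRF by QuantiLuc luminescence and for NF-κB by QuantiBlue absorbance at 620 nm. Reporter activity is fold change over agonist-alone wells. Cytotoxic wells had IncuCyte confluency below 70% of agonist controls in both mask sets.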
# RAW-Dual [2] = assay: NF-kB SEAP reporter activity, fold change vs agonist alone; higher = enhanced NF-kB activity
# Outline: as §1
# RAW-Dual [3] = assay: NF-kB SEAP reporter activity, fold change vs agonist alone; cytotoxicity flag (confluency mask): cytotoxic (confluency <70% of control); higher = enhanced NF-kB activity
# Outline: as §1
# [4] = agonist: ODN 1826 (TLR9) 0.5 ug/mL
# [5] = agonist: Pam2CSK4 (TLR2/6) 0.1 ug/mL
# [6] = agonist: Pam3CSK4 (TLR2/1) 0.1 ug/mL
# [7] = library stock concentration (final ~1000-fold dilution): 10 mM, cytotoxicity flag (confluency mask): not cytotoxic, agonist: Imiquimod (TLR7) […]
# [8] = library stock concentration (final ~1000-fold dilution): 10 mM, cytotoxicity flag (confluency mask): not cytotoxic, agonist: MPLA (TLR4) […]
smiles,measurement,setting,value
CC#CC(=O)N1CCCC1c1nc(-c2ccc(C(=O)Nc3ccccn3)cc2)c2c(N)nccn12 (configuration not stated) (library stock concentration (final ~1000-fold dilution): 10 mM),NF-kB SEAP reporter activity,RAW-Dual [1]; agonist: LPS (TLR4) 0.1 ug/mL,1.09
same,NF-kB SEAP reporter activity,RAW-Dual [1]; [4],0.844
same,NF-kB SEAP reporter activity,RAW-Dual [1]; [5],0.581
same,NF-kB SEAP reporter activity,RAW-Dual [1]; [6],0.793
CC#CC(=O)N1CCCC1c1nc(-c2ccc(C(=O)Nc3ccccn3)cc2)c2c(N)nccn12 (configuration not stated),NF-kB SEAP reporter activity,RAW-Dual [2]; [7],0.862
same,NF-kB SEAP reporter activity,RAW-Dual [2]; [8],0.81
COC1OC(COS(=O)(=O)O)C(OC2OC(C(=O)O)C(OC3OC(COS(=O)(=O)O)C(OC4OC(C(=O)O)C(OC5OC(COS(=O)(=O)O)C(O)C(O)C5NS(=O)(=O)O)C(O)C4O)C(OS(=O)(=O)O)C3NS(=O)(=O)O)C(O)C2OS(=O)(=O)O)C(O)C1NS(=O)(=O)O (configuration not stated) (library stock concentration (final ~1000-fold dilution): 10 mM water),NF-kB SEAP reporter activity,RAW-Dual [1]; agonist: LPS (TLR4) 0.1 ug/mL,1.06
same,NF-kB SEAP reporter activity,RAW-Dual [1]; [4],1.3
same,NF-kB SEAP reporter activity,RAW-Dual [1]; [5],1.25
same,NF-kB SEAP reporter activity,RAW-Dual [1]; [6],1.04
COC1OC(COS(=O)(=O)O)C(OC2OC(C(=O)O)C(OC3OC(COS(=O)(=O)O)C(OC4OC(C(=O)O)C(OC5OC(COS(=O)(=O)O)C(O)C(O)C5NS(=O)(=O)O)C(O)C4O)C(OS(=O)(=O)O)C3NS(=O)(=O)O)C(O)C2OS(=O)(=O)O)C(O)C1NS(=O)(=O)O (configuration not stated),NF-kB SEAP reporter activity,"RAW-Dual [2]; library stock concentration (final ~1000-fold dilution): 10 mM water, cytotoxicity flag (confluency mask): not cytotoxic, agonist: Imiquimod (TLR7) […]",1.04
same,NF-kB SEAP reporter activity,"RAW-Dual [2]; library stock concentration (final ~1000-fold dilution): 10 mM water, cytotoxicity flag (confluency mask): not cytotoxic, agonist: MPLA (TLR4) […]",1.06
CC(C)C(C(=O)Nc1ccc(C(=O)NO)cc1)c1ccccc1 (configuration not stated) (library stock concentration (final ~1000-fold dilution): 10 mM),NF-kB SEAP reporter activity,RAW-Dual [1]; agonist: LPS (TLR4) 0.1 ug/mL,4.76
same,NF-kB SEAP reporter activity,RAW-Dual [1]; [4],0.93
same,NF-kB SEAP reporter activity,RAW-Dual [1]; [5],1.12
same,NF-kB SEAP reporter activity,RAW-Dual [1]; [6],1.15
O.O=c1c(O)c(-c2ccc(O)cc2O)oc2cc(O)cc(O)c12,NF-kB SEAP reporter activity,RAW-Dual [2]; [7],0.957
same,NF-kB SEAP reporter activity,RAW-Dual [2]; [8],1.05
CC(C(=O)O)c1cccc(C(=O)c2ccccc2)c1 (configuration not stated) (library stock concentration (final ~1000-fold dilution): 10 mM),NF-kB SEAP reporter activity,RAW-Dual [1]; agonist: LPS (TLR4) 0.1 ug/mL,1.02
same,NF-kB SEAP reporter activity,RAW-Dual [1]; [4],1.01
same,NF-kB SEAP reporter activity,RAW-Dual [1]; [5],1.11
same,NF-kB SEAP reporter activity,RAW-Dual [1]; [6],1.19
CC(C(=O)O)c1cccc(C(=O)c2ccccc2)c1 (configuration not stated),NF-kB SEAP reporter activity,RAW-Dual [2]; [7],0.866
same,NF-kB SEAP reporter activity,RAW-Dual [2]; [8],1.05
Cc1ncc(Cl)cc1NCc1ccc(C(=O)NC(CC2CCCC2)C(=O)NC2CC2)s1 (configuration not stated),NF-kB SEAP reporter activity,RAW-Dual [2]; [7],0.865
same,NF-kB SEAP reporter activity,RAW-Dual [2]; [8],0.987
CC(C)C(C(=O)Nc1ccc(C(=O)NO)cc1)c1ccccc1 (configuration not stated),NF-kB SEAP reporter activity,RAW-Dual [2]; [7],0.965
same,NF-kB SEAP reporter activity,RAW-Dual [2]; [8],0.937
CC1=NN(c2ccc(C)c(C)c2)C(=O)/C1=N\Nc1cccc(-c2cccc(C(=O)O)c2)c1O.NCCO.NCCO,NF-kB SEAP reporter activity,RAW-Dual [2]; [7],1.57
same,NF-kB SEAP reporter activity,RAW-Dual [2]; [8],1.64
Cc1nc(-c2nc(-c3ccc(OC(F)(F)F)cc3)no2)nn1Cc1cccc(N2CCC(S(C)(=O)=O)CC2)c1 (library stock concentration (final ~1000-fold dilution): 10 mM),NF-kB SEAP reporter activity,RAW-Dual [1]; agonist: LPS (TLR4) 0.1 ug/mL,2
same,NF-kB SEAP reporter activity,RAW-Dual [1]; [4],0.837
same,NF-kB SEAP reporter activity,RAW-Dual [1]; [5],0.462
same,NF-kB SEAP reporter activity,RAW-Dual [1]; [6],0.849
CC1=NN(c2ccc(C)c(C)c2)C(=O)/C1=N\Nc1cccc(-c2cccc(C(=O)O)c2)c1O.NCCO.NCCO (library stock concentration (final ~1000-fold dilution): 10 mM),NF-kB SEAP reporter activity,RAW-Dual [1]; agonist: LPS (TLR4) 0.1 ug/mL,2.92
same,NF-kB SEAP reporter activity,RAW-Dual [1]; [4],1.31
same,NF-kB SEAP reporter activity,RAW-Dual [1]; [5],1.58
same,NF-kB SEAP reporter activity,RAW-Dual [1]; [6],1.34
COCCCOc1cc(CC(CC(N)C(O)CC(C(=O)NCC(C)(C)C(N)=O)C(C)C)C(C)C)ccc1OC (configuration not stated) (library stock concentration (final ~1000-fold dilution): 10 mM),NF-kB SEAP reporter activity,RAW-Dual [1]; agonist: LPS (TLR4) 0.1 ug/mL,1.36 and 1.31
same,NF-kB SEAP reporter activity,RAW-Dual [1]; [4],1.57 and 0.983
same,NF-kB SEAP reporter activity,RAW-Dual [1]; [5],1.09 and 0.934
same,NF-kB SEAP reporter activity,RAW-Dual [1]; [6],1.04 and 1.06
O.O=c1c(O)c(-c2ccc(O)cc2O)oc2cc(O)cc(O)c12 (library stock concentration (final ~1000-fold dilution): 10 mM),NF-kB SEAP reporter activity,RAW-Dual [1]; agonist: LPS (TLR4) 0.1 ug/mL,1.52
same,NF-kB SEAP reporter activity,RAW-Dual [1]; [4],1.13
same,NF-kB SEAP reporter activity,RAW-Dual [1]; [5],1.15
same,NF-kB SEAP reporter activity,RAW-Dual [1]; [6],1.18
Cc1nc(-c2nc(-c3ccc(OC(F)(F)F)cc3)no2)nn1Cc1cccc(N2CCC(S(C)(=O)=O)CC2)c1,NF-kB SEAP reporter activity,RAW-Dual [2]; [7],0.853
same,NF-kB SEAP reporter activity,RAW-Dual [2]; [8],1.28
Cc1ncc(Cl)cc1NCc1ccc(C(=O)NC(CC2CCCC2)C(=O)NC2CC2)s1 (configuration not stated) (library stock concentration (final ~1000-fold dilution): 10 mM),NF-kB SEAP reporter activity,RAW-Dual [1]; agonist: LPS (TLR4) 0.1 ug/mL,0.894
same,NF-kB SEAP reporter activity,RAW-Dual [1]; [4],0.742
same,NF-kB SEAP reporter activity,RAW-Dual [1]; [5],0.85
same,NF-kB SEAP reporter activity,RAW-Dual [1]; [6],0.698
Cc1cc(C)c(CN2CCc3c(Cl)cc(-c4c(C)noc4C)c(Cl)c3C2=O)c(=O)[nH]1 (library stock concentration (final ~1000-fold dilution): 10 mM),NF-kB SEAP reporter activity,RAW-Dual [1]; agonist: LPS (TLR4) 0.1 ug/mL,2.16
same,NF-kB SEAP reporter activity,RAW-Dual [1]; [4],1.51
same,NF-kB SEAP reporter activity,RAW-Dual [1]; [5],0.917
same,NF-kB SEAP reporter activity,RAW-Dual [1]; [6],0.98
Cc1cc(C)c(CN2CCc3c(Cl)cc(-c4c(C)noc4C)c(Cl)c3C2=O)c(=O)[nH]1,NF-kB SEAP reporter activity,RAW-Dual [2]; [7],1.24
same,NF-kB SEAP reporter activity,RAW-Dual [2]; [8],1.64
C=C(C)C1CCC2(C(=O)O)CCC3(C)C(CCC4C5(C)CCC(OC(=O)CC(C)(C)C(=O)O)C(C)(C)C5CCC43C)C12 (configuration not stated),NF-kB SEAP reporter activity,"RAW-Dual [2]; library stock concentration (final ~1000-fold dilution): 10 mM, cytotoxicity flag (confluency mask): cytotoxic (confluency <70% of control), agonist: Imiquimod (TLR7) […]",0.823
same,NF-kB SEAP reporter activity,"RAW-Dual [2]; library stock concentration (final ~1000-fold dilution): 10 mM, cytotoxicity flag (confluency mask): cytotoxic (confluency <70% of control), agonist: MPLA (TLR4) […]",1.07
C=C(C)C1CCC2(C(=O)O)CCC3(C)C(CCC4C5(C)CCC(OC(=O)CC(C)(C)C(=O)O)C(C)(C)C5CCC43C)C12 (configuration not stated) (library stock concentration (final ~1000-fold dilution): 10 mM),NF-kB SEAP reporter activity,RAW-Dual [3]; agonist: LPS (TLR4) 0.1 ug/mL,1.79
same,NF-kB SEAP reporter activity,RAW-Dual [3]; [4],0.735
same,NF-kB SEAP reporter activity,RAW-Dual [3]; [5],0.295
same,NF-kB SEAP reporter activity,RAW-Dual [3]; [6],0.532
CCN(CC)Cc1ccc(C(=O)N(CCc2ccccc2OC)C2CCNC2)cc1 (configuration not stated),NF-kB SEAP reporter activity,RAW-Dual [2]; [7],0.518
same,NF-kB SEAP reporter activity,RAW-Dual [2]; [8],1.28
CCN(CC)Cc1ccc(C(=O)N(CCc2ccccc2OC)C2CCNC2)cc1 (configuration not stated) (library stock concentration (final ~1000-fold dilution): 10 mM),NF-kB SEAP reporter activity,RAW-Dual [1]; agonist: LPS (TLR4) 0.1 ug/mL,0.9
same,NF-kB SEAP reporter activity,RAW-Dual [1]; [4],0.312
same,NF-kB SEAP reporter activity,RAW-Dual [1]; [5],0.883
same,NF-kB SEAP reporter activity,RAW-Dual [1]; [6],0.613
C=C1CCC2C(C)(COC(=O)CCC(=O)O)C(OC(=O)CCC(=O)O)CCC2(C)C1/C=C/C1=CCOC1=O (configuration not stated) (library stock concentration (final ~1000-fold dilution): 10 mM),NF-kB SEAP reporter activity,RAW-Dual [1]; agonist: LPS (TLR4) 0.1 ug/mL,0.94
same,NF-kB SEAP reporter activity,RAW-Dual [1]; [4],0.908
same,NF-kB SEAP reporter activity,RAW-Dual [1]; [5],0.924
same,NF-kB SEAP reporter activity,RAW-Dual [1]; [6],1.06
C=C1CCC2C(C)(COC(=O)CCC(=O)O)C(OC(=O)CCC(=O)O)CCC2(C)C1/C=C/C1=CCOC1=O (configuration not stated),NF-kB SEAP reporter activity,RAW-Dual [2]; [7],0.926
same,NF-kB SEAP reporter activity,RAW-Dual [2]; [8],0.985
Nc1ccc2ncnc(NCCc3ccc(Oc4ccccc4)cc3)c2c1,NF-kB SEAP reporter activity,RAW-Dual [2]; [7],1.46
N#Cc1ccc2ncnc(NCCc3ccccc3)c2c1,NF-kB SEAP reporter activity,RAW-Dual [2]; [7],0.984
same,NF-kB SEAP reporter activity,RAW-Dual [2]; [8],1.59
Cc1ccc(CNc2ncnc3ccc(-c4ccc(CO)o4)cc23)o1 (library stock concentration (final ~1000-fold dilution): 10 mM),NF-kB SEAP reporter activity,RAW-Dual [1]; agonist: LPS (TLR4) 0.1 ug/mL,1.16
same,NF-kB SEAP reporter activity,RAW-Dual [1]; [4],1.35
same,NF-kB SEAP reporter activity,RAW-Dual [1]; [5],1.21
same,NF-kB SEAP reporter activity,RAW-Dual [1]; [6],1.4
N#Cc1ccc2ncnc(NCCc3ccccc3)c2c1 (library stock concentration (final ~1000-fold dilution): 10 mM),NF-kB SEAP reporter activity,RAW-Dual [1]; agonist: LPS (TLR4) 0.1 ug/mL,2.76
same,NF-kB SEAP reporter activity,RAW-Dual [1]; [4],1.15
same,NF-kB SEAP reporter activity,RAW-Dual [1]; [5],1.51
same,NF-kB SEAP reporter activity,RAW-Dual [1]; [6],1.76
Nc1ccc2ncnc(NCCc3ccc(Oc4ccccc4)cc3)c2c1 (library stock concentration (final ~1000-fold dilution): 10 mM),NF-kB SEAP reporter activity,RAW-Dual [1]; agonist: LPS (TLR4) 0.1 ug/mL,1.57 and 1.15
same,NF-kB SEAP reporter activity,RAW-Dual [1]; [5],0.752 and 0.456
same,NF-kB SEAP reporter activity,RAW-Dual [1]; [6],1.02 and 0.73
Cc1ccc(CNc2ncnc3ccc(-c4ccc(CO)o4)cc23)o1,NF-kB SEAP reporter activity,RAW-Dual [2]; [7],1.07
same,NF-kB SEAP reporter activity,RAW-Dual [2]; [8],1.24
